Experimental data as given in PubChem BioAssay AID1159580 (chemical genetic matrix, 2015).
Among all 5,500 compounds or so, about 2,000 (36%) were called active. Another 18% or so got no clear call; they are omitted. Cut-off read from the data, not from the text of the source: active = normalized growth mostly below about 0.91 (no sharp cut-off); inconclusive = no clear call, values can overlap the other calls; inactive = mostly above about 0.92. The list shows a part of the results.

Test: chemical genetic growth profiling, strain panel (AID 1159580);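 note: tested at 20 µM; growth read once vehicle control cultures reached saturation at 30 °C; 1 = growth at the plate median or of vehicle wells; lower values mean less growth of the strain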
Details: growth OD

Measured: normalized growth

COc1ccc2c(c1)CCC(c1ccccc1)=C2c1ccc(OCCN2CCCC2)cc1
active: S. cerevisiae deletion strains, locus YBR021W, strain FUR4, active compounds read low 0.239 | S. cerevisiae deletion strains, locus YCL029C, strain bik1, active compounds read low 0.549 | S. cerevisiae deletion strains, locus YDL035C, strain GPR1, active compounds read low 0.638 | S. cerevisiae deletion strains, locus YDL074C, strain BRE1, active compounds read low 0.511 | S. cerevisiae deletion strains, locus YDL101C, strain DUN1, active compounds read low 0.329 | S. cerevisiae deletion strains, locus YDL134C, strain PPH21, active compounds read low 0.407 | S. cerevisiae deletion strains, locus YDL192W, strain arf1, active compounds read low 0.095 | S. cerevisiae deletion strains, locus YDR101C, strain arx1, active compounds read low 0.675 | S. cerevisiae deletion strains, locus YDR162C, strain NBP2, active compounds read low 0.174 | S. cerevisiae deletion strains, locus YDR318W, strain mcm21, active compounds read low 0.382 | S. cerevisiae deletion strains, locus YDR388W, active compounds read low 0.181 | S. cerevisiae deletion strains, locus YDR502C, strain sam2, active compounds read low 0.405 | S. cerevisiae deletion strains, locus YER110C, active compounds read low 0.863 | S. cerevisiae deletion strains, locus YER167W, strain BCK2, active compounds read low 0.85 | S. cerevisiae deletion strains, locus YGL086W, strain mad1, active compounds read low 0.28 | S. cerevisiae deletion strains, locus YGL248W, strain PDE1, active compounds read low 0.465 | S. cerevisiae deletion strains, locus YGR135W, strain pre9, active compounds read low 0.408 | S. cerevisiae deletion strains, locus YGR252W, strain gcn5, active compounds read low 0.251 | S. cerevisiae deletion strains, locus YHR079C, strain IRE1 (second series), active compounds read low 0.617 | S. cerevisiae deletion strains, locus YHR094C, strain hxt1, active compounds read low 0.714 | S. cerevisiae deletion strains, locus YHR129C, strain ARP1, active compounds read low 0.674 | S. cerevisiae deletion strains, locus YHR200W, strain rpn10, active compounds read low 0.706 | S. cerevisiae deletion strains, locus YIL066C, strain RNR3, active compounds read low 0.553 | S. cerevisiae deletion strains, locus YIL073C, strain SPO22, active compounds read low 0.3 | S. cerevisiae deletion strains, locus YIR030C, strain dcg1, active compounds read low 0.513 | S. cerevisiae deletion strains, locus YJL095W, strain BCK1, active compounds read low 0.138 | S. cerevisiae deletion strains, locus YJL168C, strain set2, active compounds read low 0.409 | S. cerevisiae deletion strains, locus YJL187C, strain SWE1 (second series), active compounds read low 0.367 | S. cerevisiae deletion strains, locus YJR075W, strain HOC1, active compounds read low 0.593 | S. cerevisiae deletion strains, locus YKL190W, strain CNB1, active compounds read low 0.524 | S. cerevisiae deletion strains, locus YKR001C, strain vps1, active compounds read low 0.0705 | S. cerevisiae deletion strains, locus YLR039C, strain RIC1, active compounds read low 1.37 [resistant] | S. cerevisiae deletion strains, locus YLR058C, strain SHM2, active compounds read low 0.446 | S. cerevisiae deletion strains, locus YLR102C, strain apc9, active compounds read low 0.683 | S. cerevisiae deletion strains, locus YLR268W, strain sec22, active compounds read low 0.415 | S. cerevisiae deletion strains, locus YLR342W, strain FKS1 (second series), active compounds read low 0.348 | S. cerevisiae deletion strains, locus YLR371W, strain rom2, active compounds read low 0.355 | S. cerevisiae deletion strains, locus YLR418C, strain cdc73, active compounds read low 0.295 | S. cerevisiae deletion strains, locus YML016C, strain PPZ1, active compounds read low 0.491 | S. cerevisiae deletion strains, locus YML032C, strain rad52, active compounds read low 0.492 | S. cerevisiae deletion strains, locus YML124C, strain tub3, active compounds read low 0.672 | S. cerevisiae deletion strains, locus YMR223W, strain ubp8, active compounds read low 0.478 | S. cerevisiae deletion strains, locus YNL067W, strain RPL9B, active compounds read low 0.825 | S. cerevisiae deletion strains, locus YNL233W, strain BNI4, active compounds read low 0.423 | S. cerevisiae deletion strains, locus YNL307C, strain MCK1, active compounds read low 0.258 | S. cerevisiae deletion strains, locus YNL322C, strain KRE1, active compounds read low 0.796 | S. cerevisiae deletion strains, locus YNR052C, strain pop2, active compounds read low 0.136 | S. cerevisiae deletion strains, locus YOL006C, strain TOP1, active compounds read low 0.323 | S. cerevisiae deletion strains, locus YOL012C, strain htz1 0.17 | S. cerevisiae deletion strains, locus YOL147C, strain pex11, active compounds read low 0.445 | S. cerevisiae deletion strains, locus YOR061W, strain CKA2, active compounds read low 0.206 | S. cerevisiae deletion strains, locus YOR069W, strain VPS5, active compounds read low 0.859 | S. cerevisiae deletion strains, locus YOR136W, strain idh2, active compounds read low 0.734 | S. cerevisiae deletion strains, locus YOR144C, strain elg1, active compounds read low 0.813 | S. cerevisiae deletion strains, locus YOR184W, strain ser1, active compounds read low 0.522 | S. cerevisiae deletion strains, locus YOR316C, strain cot1, active compounds read low 0.794 | S. cerevisiae deletion strains, locus YPR119W, strain clb2, active compounds read low 0.774 | S. cerevisiae deletion strains, locus YPR163C, strain tif3, active compounds read low 0.0746 | S. cerevisiae deletion strains, locus YPR167C, strain met16, active compounds read low 0.633 | S. cerevisiae deletion strains, strain wtn01, active compounds read low 0.274 | S. cerevisiae strains, strain wild type, active compounds read low 0.358
inactive: S. cerevisiae deletion strains, locus YBR229C, strain ROT2, active compounds read low 0.946 | S. cerevisiae deletion strains, locus YDL185W, strain tfp1, active compounds read low 0.972 | S. cerevisiae deletion strains, locus YER155C, strain BEM2, active compounds read low 0.961 | S. cerevisiae deletion strains, locus YGL078C, strain dbp3, active compounds read low 0.973 | S. cerevisiae deletion strains, locus YGR078C, strain PAC10, active compounds read low 0.852 | S. cerevisiae deletion strains, locus YIL125W, strain kgd1, active compounds read low 0.987 | S. cerevisiae deletion strains, locus YJL134W, strain LCB3, active compounds read low 1.01 | S. cerevisiae deletion strains, locus YKL009W, strain mrt4, active compounds read low 0.925 | S. cerevisiae deletion strains, locus YKL068W, active compounds read low 0.994 | S. cerevisiae deletion strains, locus YKL085W, strain MDH1 (second series), active compounds read low 0.976 | S. cerevisiae deletion strains, locus YKL085W, strain MDH1, active compounds read low 0.976 | S. cerevisiae deletion strains, locus YLR262C, strain YPT6, active compounds read low 1.16 | S. cerevisiae deletion strains, locus YMR078C, strain ctf18, active compounds read low 0.979 | S. cerevisiae deletion strains, locus YMR307W, strain GAS1, active compounds read low 0.764 | S. cerevisiae deletion strains, locus YNL250W, strain rad50, active compounds read low 0.953 | S. cerevisiae deletion strains, locus YNL271C, strain bni1, active compounds read low 0.992 | S. cerevisiae deletion strains, locus YNL298W, strain CLA4, active compounds read low 0.957 | S. cerevisiae deletion strains, locus YPR141C, strain kar3, active compounds read low 0.977
